# Compound activity: PubChem, National Center for Advancing Translational Sciences (NCATS)
# KDM5B inhibitor: KDM5B demethylase inhibition | Q9UGL1 | KDM5B demethylase, FDH-coupled NADH fluorescence (FDH is formaldehyde dehydrogenase) | Potency, µM (series often up to 57.7 µM), hits mostly inhibitors | 220,000 compounds, 2.6% hits; active = well fitted inhibition curve with a large enough effect; note: nearly all actives have a fitted effect of over 70% in size
# Target sequence (Q9UGL1 whole entry, looked up): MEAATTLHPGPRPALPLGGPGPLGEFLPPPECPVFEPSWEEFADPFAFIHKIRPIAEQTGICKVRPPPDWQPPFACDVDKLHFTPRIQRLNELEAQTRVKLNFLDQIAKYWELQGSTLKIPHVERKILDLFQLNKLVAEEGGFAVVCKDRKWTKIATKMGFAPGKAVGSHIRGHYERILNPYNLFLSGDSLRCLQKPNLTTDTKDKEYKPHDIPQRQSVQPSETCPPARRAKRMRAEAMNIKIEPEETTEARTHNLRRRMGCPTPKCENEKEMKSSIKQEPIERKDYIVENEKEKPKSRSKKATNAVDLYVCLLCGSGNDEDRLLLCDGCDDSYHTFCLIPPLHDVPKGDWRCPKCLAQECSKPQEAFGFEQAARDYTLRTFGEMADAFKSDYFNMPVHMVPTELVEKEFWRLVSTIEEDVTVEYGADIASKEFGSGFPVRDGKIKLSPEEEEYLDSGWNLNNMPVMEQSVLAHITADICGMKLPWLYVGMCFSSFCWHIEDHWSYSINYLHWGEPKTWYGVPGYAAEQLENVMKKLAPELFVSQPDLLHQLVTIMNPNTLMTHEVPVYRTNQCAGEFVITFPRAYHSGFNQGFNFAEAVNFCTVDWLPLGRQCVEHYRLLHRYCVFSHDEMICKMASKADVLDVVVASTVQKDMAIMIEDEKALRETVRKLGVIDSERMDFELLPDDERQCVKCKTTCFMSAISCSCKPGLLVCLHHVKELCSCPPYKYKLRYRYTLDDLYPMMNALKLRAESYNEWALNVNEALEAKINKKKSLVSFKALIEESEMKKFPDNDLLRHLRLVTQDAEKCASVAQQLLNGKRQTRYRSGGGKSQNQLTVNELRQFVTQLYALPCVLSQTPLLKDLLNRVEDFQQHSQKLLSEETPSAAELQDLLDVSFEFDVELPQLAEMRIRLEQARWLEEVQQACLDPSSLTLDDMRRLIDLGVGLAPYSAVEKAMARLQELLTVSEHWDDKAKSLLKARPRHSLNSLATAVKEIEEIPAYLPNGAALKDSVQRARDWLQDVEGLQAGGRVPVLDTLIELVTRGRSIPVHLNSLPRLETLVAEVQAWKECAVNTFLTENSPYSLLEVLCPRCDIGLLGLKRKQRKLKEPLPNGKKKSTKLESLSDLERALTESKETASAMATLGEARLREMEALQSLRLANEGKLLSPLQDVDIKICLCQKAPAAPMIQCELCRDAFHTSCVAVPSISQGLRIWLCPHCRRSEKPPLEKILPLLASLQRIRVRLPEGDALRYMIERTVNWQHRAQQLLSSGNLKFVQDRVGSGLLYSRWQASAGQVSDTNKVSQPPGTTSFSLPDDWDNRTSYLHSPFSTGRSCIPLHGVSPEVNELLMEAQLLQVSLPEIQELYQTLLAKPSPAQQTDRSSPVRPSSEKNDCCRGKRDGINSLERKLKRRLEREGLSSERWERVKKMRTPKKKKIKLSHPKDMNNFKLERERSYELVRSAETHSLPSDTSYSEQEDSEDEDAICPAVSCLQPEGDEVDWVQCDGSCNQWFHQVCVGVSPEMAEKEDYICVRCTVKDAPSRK
#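 KDM5BΔAP (200 nM final) in 50 mM HEPES pH 7.5, 0.01% Tween-20 was preincubated 10 min at RT with compound over a concentration range. Substrate mix (H3K4me3 12.5 µM, α-KG 25 µM, Fe²⁺, ascorbate, NAD⁺, FDH) was added, and NADH fluorescence change over 30 min gave dose-response curves.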
# A number is an active result; . = inactive. Shown is part of a subset that was picked to be rich in hits.
SMILES,KDM5B inhibitor
c1csc(-c2nc3nccc(-c4ccncc4)n3n2)c1,28µM
COc1ccc(-c2noc([C@@H]3Cc4nc[nH]c4CN3Cc3ccccc3)n2)cc1,.
CCN(C)C(C)C(=O)N1CCc2onc(-c3ccc(C(F)(F)F)cc3)c2C1 (stereo not given),.
CCc1cnc(N)nc1N(C)CCC(O)c1ccccc1 (stereo not given),.
O=C(c1cccc2[nH]ccc12)N1CCC(n2cc(-c3nc(-c4ccccc4)no3)nn2)CC1,28.2µM
COCCC1(C(=O)O)CCCN(C(=O)c2cc(F)ccc2OC)C1 (stereo not given),.
CC(NC(=O)C(=O)Nc1ccccc1Cl)c1ccccc1 (stereo not given),.
Cc1ccc(Cn2c(CN3CCC(C(=O)NCc4cccnc4)CC3)cc3ccccc32)cc1,.
Cc1ccc(CNC(=O)c2ccc3nccn3c2)o1,28.2µM
COc1ccc(-c2nccc3c(=O)cc(N(C)C)oc23)cn1,39.8µM
c1cnc2nc(-c3ccncc3)[nH]c2c1,32µM
COc1cc(NC(=O)c2cnc(NCc3ccccc3)nc2C)cc(OC)c1OC,.
COc1ccc(CNc2nc(NCc3ccc(OC)cc3)n(S(=O)(=O)c3ccc(C)cc3)n2)cc1,.
COc1ccc(CNC(=O)[C@@H]2CCC[C@@H](NCc3ccc(C(F)(F)F)cc3)CN(C)C(=O)C2)cc1,.
O=C(CCC1CCCC1)N1CCCC(c2noc(COc3ccccc3)n2)C1 (stereo not given),.
Cc1ccc(C)c(-c2cc3c(=O)n(CCNC(=O)c4ccccc4F)ccn3n2)c1,.
O=C(CSc1nnc(-c2ccccc2F)n1C1CC1)c1cc2ccccc2o1,.
CC(=O)N1CCN(c2cc(-c3ccc(Cl)cc3)nc3c(C)noc23)CC1,.
O=C(Nc1ccccc1)c1nc2c(o1)CCN(CC1CC1)CC2,.
Cc1cccc(Cn2c(=O)c3c(nc(-n4nc(C)cc4C)n3CC(C)C)n(C)c2=O)c1,.
O=C(NCCNc1ncccc1C(F)(F)F)Nc1ccc(F)cc1F,.
COc1ccc(-c2nc3cc(C)ccc3cc2CN2CCN(C)C(=O)C2)cc1OC,.
CCS(=O)(=O)c1ccc2oc([C@H]3CCN(C(C)C)C3)nc2c1,40µM
COCc1cc(=O)n(CC(=O)Nc2ccc(C(C)C)cc2)c(N2CCOCC2)n1,.
OC1CCCN(c2ccc(-c3nc(-c4cccc(C(F)(F)F)c4)no3)cn2)C1 (stereo not given),35.5µM
SMILES,KDM5B inhibitor
CC(=O)N1CCN(c2nc3c(s2)CC(C(=O)Nc2ccc(F)c(Cl)c2)CC3)CC1 (stereo not given),.
Cc1c(CN2CCCC(c3ccc(C(=O)O)cc3)C2)cnn1C (stereo not given),.
NC1CCC(n2cc(C(=O)N3CCC(Nc4ccccn4)CC3)nn2)CC1 (stereo not given),.
C#CC(C)(C)NS(=O)(=O)c1cccc2nsnc12,.
CCOc1ccccc1C(=O)N1CCN(c2cc(-c3ccc(OC)cc3)[nH]n2)CC1,.
Cc1nc(Cc2nn3c(-c4ccc(F)c(Br)c4)nnc3s2)cs1,.
CCn1cnnc1CC1CCN(C(=O)c2cnn3c(C)c(Cc4ccccc4Cl)c(C)nc23)CC1,28µM
COc1ccc(-c2noc(CC3CCN(C(=O)c4ccc5c(c4)OCO5)CC3)n2)cc1,.
Cc1cc(C)cc(C(=O)N2CCC(n3cc(-c4nc(C)no4)nn3)CC2)c1,.
NC(=O)c1ccc(C(=O)N2CCC(c3nc4cc(Cl)ccc4o3)CC2)cc1,.
CC(C)NC(=O)c1cc(F)c(F)cc1Cl,.
CSc1ccc(CN(C)C(=O)/C=C/c2cccs2)cc1,.
COc1ccccc1-c1nc(SCC(=O)Nc2ccccc2)n2[nH]c(=O)cc2n1,.
COc1ccc(CSc2nc3ncccc3[nH]2)cc1,.
Cc1nnc(-c2cc(-c3cccc(N(C)C)c3)ccn2)n1Cc1ccccc1,.
Cc1nn(C(C)C)cc1N,.
Cc1cccc(N(C)C(=O)Cn2ccn3nc(-c4ccc(F)cc4)c(CO)c3c2=O)c1,.
OCCN1CCN(c2ccc(-c3nc(-c4cccc(C(F)(F)F)c4)no3)cn2)CC1,28.2µM
CNc1nccc(N2CCC(CC(=O)N3CCN(c4cccc(OC)c4)CC3)CC2)n1,.
CSCCNC(=O)c1cc(Br)cn2ccnc12,35.5µM
O=C1CCN(C(=O)c2ccco2)CCCCCCN1,.
CC(C(=O)NCCc1noc(-c2cccnc2)n1)c1ccccc1 (stereo not given),.
Cc1ccc(-c2cc(C(=O)N3CCSCC3)c3cnn(C)c3n2)c(C)c1,.
Cc1ccc(-c2cc3c(=O)n(CCNC(=O)c4cccnc4)ccn3n2)c(C)c1,.
CCCn1nc(C(=O)N2CCN(Cc3ccccc3F)CC2)c2ccccc2c1=O,.
SMILES,KDM5B inhibitor
c1ccc(CCCOCC2CCNCC2)cc1,.
Cc1cc(C)c2nc(N3CCC(C(=O)NCc4ccc(OC(C)C)cc4)CC3)sc2c1,.
CCOc1ccc(-c2ccnc(N3CCOC(CN)C3)n2)cc1C(=O)O (stereo not given),28.2µM
Cc1ccc(N2CC(c3noc(-c4ccccc4C)n3)CC2=O)cc1 (stereo not given),.
COC(=O)CNC(=O)c1ccc2nccn2c1,112µM
C=CC[N+](CC)(CC)CC#Cc1cccc(C)c1,.
CCc1ccc(N2CC(c3noc(-c4ccccn4)n3)CC2=O)cc1 (stereo not given),.
Cc1nnc2sc(-c3ccc(CNC(=O)c4ccccc4Cl)cc3)nn12,.
O=C(CCCc1ccccc1)N1CCC(c2noc(-c3ccccc3)n2)C1 (stereo not given),.
Cc1cc(C(=O)NC2CCCCC2C)cs1 (stereo not given),.
COc1ccc(C(=O)N2CCC(N3CCCNC3=O)CC2)cc1,.
CC(C)NC(=O)Cc1ccc(-n2c(=O)c3ccccc3n(Cc3ccccc3)c2=O)cc1,.
CN(C)c1ccc(-c2nc(C3CC(=O)N(c4ccc(Cl)cc4)C3)no2)cc1 (stereo not given),4µM
CSc1ccc(C(C)NC(=O)Cc2cccc(F)c2)cc1 (stereo not given),.
CCNC(=O)c1c(NC(=O)c2ccc(C)cc2)sc2c1CCCC2,.
Cc1ccc(C2Cn3nnc(-c4noc(-c5ccccc5Cl)n4)c3CO2)cc1 (stereo not given),.
O=C(NCC(=O)N1CCN(c2ccccn2)CC1)c1cc2ccccc2[nH]1,14µM
Cc1ccccc1-c1cc(O)c2c(c1)CN(C(=O)C1CCNCC1)CCO2,.
CC(C)C[C@@H]1N[C@H](C(=O)N2CCOCC2)Cc2cn(Cc3cccnc3)c3cccc1c23,.
O=[S+]([O-])(Nc1cccnc1)c1ccc2c(c1)OCCN(CC1CCOCC1)C2,.
COCCNc1ccc2nnc(-c3ccc(OC)cn3)n2n1,40µM
CC(SC1CCCC1)C(=O)Nc1ccc(Cl)cc1Cl (stereo not given),.
CSc1ccc(Cl)c(C(=O)NCCC2=CCCCC2)c1,.
O=C(CN1CCN(Cc2cccc(Cl)c2)C1=O)NCc1ccc(F)cc1,.
Cc1ccc(NC(=O)CCc2ncc(-c3c(F)cccc3F)o2)cc1C,.
CNC(=O)CCn1ncc2cc(OCc3ccccc3-c3cnn(C)c3)ccc21,.
